Screening results deposited in PubChem BioAssay by several laboratories.
Mtb FBA inh: Mtb FBA enzyme inhibitors, primary screen, biochemical, fluorescence, strain H37Rv | Fructose-bisphosphate aldolase (Mycobacterium tuberculosis (strain ATCC 25618 / H37Rv)), … | purified M. tuberculosis FBA, fluorescence read-out | inhibition, % at 1 µM | hit rate 2.3% among 360,000 | AID 588726, 2011; in the data active = inhibition above about 27%;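 also: 0% = vehicle and 100% = reference inhibitor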
Target sequence (P9WQA3 whole entry, looked up): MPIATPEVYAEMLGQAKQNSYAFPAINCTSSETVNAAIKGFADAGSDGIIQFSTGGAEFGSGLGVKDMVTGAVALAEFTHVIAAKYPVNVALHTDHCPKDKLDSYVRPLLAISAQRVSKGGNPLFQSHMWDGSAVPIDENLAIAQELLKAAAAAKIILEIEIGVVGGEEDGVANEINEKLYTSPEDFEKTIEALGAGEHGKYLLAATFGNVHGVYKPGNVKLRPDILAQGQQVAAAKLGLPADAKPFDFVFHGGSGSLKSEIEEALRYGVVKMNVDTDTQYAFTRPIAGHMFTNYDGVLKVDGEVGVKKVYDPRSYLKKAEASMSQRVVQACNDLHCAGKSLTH
Mtb betalactam: beta-lactam sensitization of Mtb H37Rv, H37Rv. M. tuberculosis H37Rv growth with meropenem, percent inhibition. hit rate 0.27% among 330,000. inhibition, % at 25 µM; call rule not given here;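 also: growth measured after seven days incubation then overnight dye step; 0% = bacteria only wells and 100% = bacteria with antibiotic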
RecA splice inh: Mtb RecA intein splicing inhibitors, primary screen, biochemical, fluorescence, HTS. AID 2221, 2009. hit rate 0.75% among 290,000. cell-free RecA intein splicing. inhibition, % (test concentration not listed); in the data active = inhibition above about 30%; inconclusive = no clear call, values can overlap the other calls;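 also: 0% = vehicle wells and 100% = reference inhibitor control wells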
GDH-TPI inh: GDH-TPI coupling enzyme inhibitors, primary screen, artefact control for M. tuberculosis FBA inhibitor project, biochemical, absorbance, full deck. GDH-TPI coupled enzyme counterscreen, NADH absorbance. inhibition, % at 4.8 µM. hit rate 1.2% among 360,000. AID 588335, 2011; in the data active = inhibition above about 30%;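 also: 0% = DMSO wells and 100% = wells lacking the enzyme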
Mtb UGM inh: M. tuberculosis UGM enzyme inhibitors, primary screen, biochemical, fluorescence polarization, single point. UDP-galactopyranose mutase (Mycobacterium tuberculosis (strain ATCC 25618 / H37Rv)), …. purified UGM, fluorescence polarization probe displacement. inhibition, % at 10 µM. hit rate 0.06% among 320,000; in the data active = inhibition above about 10%, passing the limit was not always enough; inconclusive = no clear call, values can overlap the other calls
Rv3671c inh: Rv3671c serine protease inhibitors, primary screen, biochemical, fluorescence polarization, M. tuberculosis H37Rv. hit rate 0.048% among 320,000. inhibition, % at 5.96 µM. P9WHR9; in the data active = inhibition above about 38%;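 also: extracellular domain of Rv3671c used as enzyme; 0% = enzyme with DMSO and 100% = no enzyme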
* marks the source's active call; other numbers are inactive results; i = inactive; ? = inconclusive; . = no result given; + = active, no number. Sampled rows, rich in hits. Any-hit rate of the full collection: about 4%.

SMILES	Mtb FBA inh	Mtb betalactam	RecA splice inh	GDH-TPI inh	Mtb UGM inh	Rv3671c inh
Cc1cc(C(=O)N/N=C/c2c(C)n(C)c3ccccc23)n[nH]1	0	0	2	57*	2	-4
Cc1ccc(C(=O)CSc2nc3ccc(C(=O)NCCN4CCCCC4)cc3c(=O)[nH]2)cc1	0	-10	0	1	0	-17
CCN1CCN(c2nc3c(C)cccn3c(=O)c2/C=C(\C#N)C(=O)NCCCOC)CC1	143*	-1	-193	-5	3	0
COc1ccc(CN(C)CCCn2cnc3c(OCc4ccccc4)ncnc32)cc1	-3	.	.	5	.	.
CC(=O)Nc1cccc(-c2nc3ccc(NC(C)=O)cc3[nH]2)c1	+	-11	0	16	0	2
O=C(/C=C/c1ccco1)Oc1cc(Br)cc(/C=N/NC(=O)c2ccccc2O)c1	3	1	-2	43*	3	-10
O=C1NCCc2c1[nH]c1ccc([N+](=O)[O-])cc21	-1	2	0	8	-5	6
COc1ccc(N2C(=O)c3cccc4cccc(c34)C2=O)cc1	-3	-6	-1	6	3	-3
CC(C)Cc1nnc(NC(=O)c2ccc(-n3cncn3)c([N+](=O)[O-])c2)s1	4	.	.	20	.	.
CCN(CC(=O)NCc1ccccc1Cl)CC(=O)Nc1c(F)cccc1F	2	-1	2	44*	2	-9
O=[N+]([O-])c1ncccc1OCc1ccccc1Br	-1	-3	5	2	-2	-13
COc1ccc(O)c(C(=O)CC(=O)c2cccnc2)c1	115*	.	.	18	.	.
CCOC(=O)Nc1ccc2c(COC(=O)C(NS(=O)(=O)c3ccc(Cl)cc3)C(C)O)cc(=O)oc2c1 (stereo unspecified)	+	-12	.	27	1	-7
CC(=O)NCc1ccc(C(=O)COC(=O)COc2ccc(Cl)c(C)c2)s1	1	5	.	-3	-1	10
NC(=O)[C@H](Cc1cc2ccccc2s1)NC(=O)[C@@H]1CC2(CC(c3cccc(NC(=O)[C@@H]4CCC(=O)N4)c3)=NO2)CN1C(=O)/C=C/c1c(F)cccc1Cl (stereo partly specified)	-2	75	33*	3	-1	-130
COc1cc(OC)c(N2CC(C(=O)Nc3cccc(C(=O)NC4CC4)c3)CC2=O)cc1Cl (stereo unspecified)	4	.	.	3	.	.
O=C(N/N=C/C(Cl)=C\c1ccccc1)c1cnccn1	4	0	0	66*	1	7
COCCNC(=S)N/N=C(\C)c1ccccc1O	1	95	0	31*	0	-1
COC(=O)c1[nH]c2c(c1C(=O)OC)CCc1ccccc1-2	121*	-2	-4	30	2	-3
Nc1cc(N)nc(SCc2ccccc2Cl)n1	-2	.	.	-4	.	.
CCOc1ccc(-n2c(SCC(N)=O)nc3sc4c(c3c2=O)CCN(C)C4)cc1	4	-5	2	32*	3	-1
CCOC(=O)N1CCN(c2c(N3CCc4ccccc43)c(=O)c2=O)CC1	0	2	1	51*	2	-7
CC(=O)NC(C)(c1ccccc1)c1nc(-c2csc3ccccc23)cs1 (stereo unspecified)	2	.	.	8	.	.
CSCCC(NC(=O)c1cccc(C)c1)C(=O)NCc1cccs1 (stereo unspecified)	-3	1	.	-1	0	5
O=C(c1ccc(N2CCN(C(=O)c3ccccc3Br)CC2)cc1)c1cccc(F)c1	3	6	13	18	-1	0
SMILES	Mtb FBA inh	Mtb betalactam	RecA splice inh	GDH-TPI inh	Mtb UGM inh	Rv3671c inh
Cn1cccc1/C=C1\SC(=S)N(NC(=O)c2ccccc2O)C1=O	-39	-3	-2	33*	5	1
Cn1c(=O)c2cc(NC(=S)NC3CC3)ccc2n1Cc1ccc(F)cc1	14	.	.	10	.	.
O=C1NN=C(c2ccccc2)C1Cc1ccccc1 (stereo unspecified)	-2	.	.	7	.	.
c1ccc(-c2ccc(-c3ccccn3)s2)nc1	+	3	-3	29	2	-3
CC(=O)Nc1cccc(NC(=S)Nc2cccc3ccccc23)c1	3	9	6	1	-2	-1
O=C(COc1ccccc1[N+](=O)[O-])N/N=C/C=C/c1ccco1	-1	4	1	49*	0	5
CCCCSCc1nc2nc(Cl)c(Cl)nc2[nH]1	-3	.	.	35*	.	.
CCC(NC(=O)Cc1c(C)c2ccc(OC)c(C)c2oc1=O)C(=O)NC(Cc1ccc(Cl)cc1)C(=O)O (stereo unspecified)	143*	-7	-2	20	2	-7
Fc1ccc(-n2c(-c3ccco3)nc3nc4ccccc4nc32)cc1	126*	-8	-14	12	1	-12
C/C(=N/NC(=O)c1ccncc1)c1cc2ccc(O)cc2oc1=O	+	99	.	10	42*	9
CCCCn1c(O)c(/C=N/N2CCOCC2)c(=O)[nH]c1=S	3	3	-3	37*	0	-1
O=C(c1ccccc1)c1ccc(O)cc1O	2	0	-11	52*	?	-7
O=C(NCCCc1ccccc1)c1cccc(NC(=O)C2CCCCC2)c1	-2	.	.	3	.	.
O=C(COC(=O)C1CCC(=O)N1)Nc1ccccc1Br (stereo unspecified)	1	5	0	32*	1	-13
Cc1ccc(NC(=O)C2(C)CCN2CCc2ccccc2)cc1 (stereo unspecified)	2	.	.	13	.	.
COc1ccc(C=NNc2nc3c([nH]2)c(=O)n(C)c(=O)n3C)cc1	-1	.	.	34*	.	.
CCC(=O)Oc1ccc2c(c1)OC1(OC(C)=O)OC(C)CC1=C2C (stereo unspecified)	+	20	-48	21	-2	11
O[C@@H]1CN(Cc2cccs2)[C@@H](c2ccccc2)C[C@H]1n1cc(-c2ccc(F)cc2)nn1	-3	.	.	-12	.	.
Cc1cc2nc(-c3ccc(SCC(=O)NC(C)C)nc3)[nH]c2cc1C	.	1	2	.	0	1
